# Compound activity (PubChem)
# Most compounds without a hit are left out; they make up all but 6.5% or so of the library.
# Lassa entry inh = qHTS for Inhibitors of binding or entry into cells for Lassa Virus; 1.2% of 300,000 active; AID 540256, 2011; Lassa virus pseudotype entry inhibition, cell reporter; Potency, µM (doses to about 37.9 µM), for the others: at the top dose activity change, negative = inhibition, actives largely listed as inhibitors; calls by dose curve; tested in HEK293 cells; note: potency is the fitted concentration of half-maximal effect; nearly all actives have a fitted effect of over 50% in size
# HCMV inh = qHTS Assay for inhibitors of the human cytomegalovirus (HCMV); activity change, negative = inhibition, % at 57.5 µM; HFF cells, HCMV-luciferase reporter, 72 h; active compounds read low; 4.5% of 410,000 active; AID 1259415, 2018; in the data active = activity change below about -60%; inconclusive = no clear call, values can overlap the other calls; inactive = above about -39%
#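 HFF cells seeded 16 h at 37C, treated with compounds, infected with luciferase-reporter HCMV at MOI 1 PFU/cell; luciferase read at 72 h post infection, normalized to buffer-only and Salinomycin controls.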
# VACV mCherry inh = qHTS for Stage-Specific Inhibitors of Vaccinia Orthopoxvirus: mCherry Reporter Primary qHTS. Vaccinia virus mCherry reporter infection, fluorescence. Potency, µM (titrated, usually from 36.5 µM), without a hit: at the top dose activity change, negative = inhibition, actives largely listed as inhibitors. 0.63% of 310,000 active. AID 720579, 2013; calls by dose curve; tested in A549 cells; note: potency is the fitted concentration of half-maximal effect; nearly all actives have a fitted effect of over 35% in size
# Marburg entry inh = qHTS for inhibitors of binding or entry into cells for Marburg Virus; 1.8% of 300,000 active; Potency, µM (series often up to 37.8 µM), without a hit: at the top dose activity change, negative = inhibition, most hits filed as inhibitors; Marburg virus pseudotyped entry inhibition, cell reporter; AID 540276, 2011; calls by dose curve; tested in HEK293 cells; note: potency is the fitted concentration of half-maximal effect
# FMDV inh = High Throughput Screening for Foot and Mouth Disease Virus Antivirals. FMDV antiviral cell-based qHTS. Potency, µM (titrated, usually from 57.9 µM), inactives show top-dose activity change, negative = inhibition, most hits filed as inhibitors. 1.2% of 410,000 active; calls by dose curve; tested in HEK293T cells; note: read-out not given here; potency is the fitted concentration of half-maximal effect; nearly all actives have a fitted effect of over 45% in size
# VACV Venus inh = qHTS for Stage-Specific Inhibitors of Vaccinia Orthopoxvirus: Venus Reporter Primary qHTS; Vaccinia virus Venus reporter expression, fluorescence; Potency, µM (doses to about 36.5 µM), inactives show at the top dose activity change, negative = inhibition, actives largely listed as inhibitors; 0.46% of 330,000 active; AID 720580, 2013; calls by dose curve; tested in A549 cells; note: potency is the fitted concentration of half-maximal effect; nearly all actives have a fitted effect of over 30% in size
# Numbers without * were called inactive; i = inactive; ? = inconclusive; / = no result given; ! = a repeat was not active; [ ] = dose if it differs, or a comment. % is set by controls: 0 for no effect and ±100 for the full control effect.
SMILES,Lassa entry inh,HCMV inh,VACV mCherry inh,Marburg entry inh,FMDV inh,VACV Venus inh
Cc1[nH]c(C)c(C(=O)/C=C/c2ccc([N+](=O)[O-])cc2)c1C,/,-101*,/,/,21%,/
COc1ccc(CNC(=O)c2cc(-c3ccc(C)cc3)nc3n[nH]c(-c4ccc(Br)cc4)c23)cc1,-6%[46.1 µM],12,-6%,/,-25%,-4%
CC(=O)c1ccc(N2CCN(C(=O)c3n[nH]c4ccccc34)CC2)cc1,-12%,-1,-3%,?,?,-21%
CC1=C(C(=O)Nc2ccccc2)C(c2ccncc2)n2nc(SCc3ccccc3)nc2N1 (centres undefined),21%[46.1 µM],4,2%,2%[46.1 µM],-9%,9%
Cc1cc(-n2c(C)cc(C(=O)CCl)c2C)no1,?,-96*,-28%,2.8µM*,22µM*,?
COc1ccc(/C(O)=C2\C(=O)C(=O)N(Cc3ccco3)[C@@H]2c2cccs2)cc1,/,/,/,-1%,/,/
COC(=O)[C@@H]1C[C@@]23C(=NN=C(SC)C2Nc2ccccc23)N1C(C)=O (some centres undefined),/,/,/,-23%[14.2 µM],/,/
Cc1ccc(C(NC(=O)C2CCN(CCCOc3ccccc3)CC2)c2ccccn2)cc1 (centres undefined),/,-14,-7%,/,2%,-11%
COc1ccc(NC(=O)CN2CCN(CC(=O)Nc3ccccc3Cl)CC2)cc1Cl,-11%,8,i,-2%,40µM*,-23%
COc1ccc(NCc2ccc3c(c2)OCO3)cc1Cl,28%,?,11µM*,12%,/,-1%
COc1ccc(-n2c(C)cc(/C=N/Nc3nc(N4CCOCC4)nc(N4CCOCC4)n3)c2C)cc1,?,-33,-14%,7.3µM*,?,-10%
COc1cccc(-n2nnc3c(=O)n(Cc4ccc(C)cc4)cnc32)c1,4.1µM*,34,/,?,0%,/
C#CCNC(=O)C1CCN(c2ccc(S(=O)(=O)N3CCOCC3)cc2Cl)CC1,?,?,-4%,8%[46.1 µM],-30%,-4%
COc1ccc(NC(=O)c2c(C)oc3ccc(O)c(CN4CCOCC4)c23)cc1,-12%[46.1 µM],13,-5%,?,-20%,-4%
O=C1/C(=C/c2cccnc2)SC(=S)N1CCc1ccccc1,/,-71*,/,/,30%,/
COc1ccc(C(C)(C)C)cc1NC(=O)c1ccc[n+]([O-])c1,-4%[46.1 µM],56,i,?,3%,-1%
CCC(=O)N1c2nc(C(C)C)nn2C2(CCCCC2)[C@@H]2CCCC[C@@H]21,3%[46.1 µM],-20,-6%,?,?,-9%
CCCN(CC(=O)Nc1ccccc1C)C(=O)C1CC(=O)N(Cc2ccccc2)C1 (centres undefined),-11%,-98*,-15%,10%,16%,-14%
CC(Nc1cc(N2CCNCC2)ccc1[N+](=O)[O-])c1ccccc1 (centres undefined),-4%,-18,14µM*,?,-3%,?
Cc1cc(NC(=O)c2ccc(OCC3CCCO3)cc2)ccc1Br (centres undefined),/,-81*,-27%,/,-19%,-30%
CCC(C)NC(=O)C1CCC(CNS(=O)(=O)c2ccc(Cl)cc2)CC1 (centres undefined),11%[46.1 µM],0,-10%,/,-8%,0%
COc1ccc(N(Cc2ccccc2)C(=O)c2nc(S(C)(=O)=O)ncc2Cl)cc1,?,-101*,?,2%[46.1 µM],18µM*,?
CCC1CN(CC(=O)NC(C)CO)Cc2cc(OC)ccc2O1 (centres undefined),/,/,-16%,/,4%,-5%
COc1ccc(CNC(=O)c2cc(-c3ccc(OC)c(OC)c3)nc3n[nH]c(-c4ccc(C)cc4)c23)cc1,-16%[46.1 µM],-97*,?,/,-19%,-23%
CCOC(=O)c1ccc(NC(=O)c2cc(=O)c3ccc(C)c(C)c3o2)cc1,15%[46.1 µM],10,-10%,0%[46.1 µM],-5%,-13%
SMILES,Lassa entry inh,HCMV inh,VACV mCherry inh,Marburg entry inh,FMDV inh,VACV Venus inh
COc1cc2nc(N(C)C)c(CNCc3nonc3C)cc2c(OC)c1OC,/,/,-5%,/,-3%,7%
CCc1cccc(NC(=O)Cc2ccc(OC)c(OC)c2)c1,?,-82*,-26%,?,?,-16%
COC1=C[C@H](C(=O)NCc2ccc(OC)cc2)C(C)C(c2ccccc2)CC1=O (some centres undefined),/,/,/,3%[14.2 µM],/,/
CC(=O)Nc1ccc(NC(=O)c2ccc(OCc3c(C)noc3C)cc2)cc1,0%[46.1 µM],11,-8%,-3%[46.1 µM],-7%,-8%
COc1ccc(N(C)C(=O)NCc2noc3ccc(C)cc23)c(OC)c1,2%[46.1 µM],-82*,-3%,/,-14%,6%
COc1ccc(CC(=O)Nc2cccc(S(=O)(=O)N3CCCCCC3)c2)cc1OC,4.5µM*,-83*,?,?,?,-28%
CC1CC(C)(C)Nc2ccc(OC(=O)c3ccco3)cc21 (centres undefined),?,-107*,/,?,?,8%
CC(=O)c1cccc(S(=O)(=O)Nc2ccc3nc(C)sc3c2)c1,-1%,?,i,-29%,-12%,-8%
O=C(CCC1CCCN(C(=O)CCN2CCCCC2=O)C1)NCc1ccccc1F (centres undefined),11%[46.1 µM],-105*,i,1%[46.1 µM],8%,-9%
Cc1ccc(NC(=O)CN2C(=O)c3ccccc3S2(=O)=O)c(C)c1,-20%[46.1 µM],3,-10%,1%[46.1 µM],13%,2%
CCCCNc1c(-c2cccc(-c3ccc(OC)cc3)c2)nc2cc(C)ccn12,/,-102*,?,/,25µM*,?
Cc1[nH]c2ccccc2c1/C=N/n1cnnc1,15%,25,-5%,5%,-14%,-7%
COc1ccc(C)cc1Nc1nc2cc(Cl)c(Cl)cc2nc1-n1nc(C)cc1C,13%[46.1 µM],9,-1%,-13%[46.1 µM],-6%,5%
CC(=O)NCCCc1ccc(C(=O)COC(=O)CNC(=O)c2ccc3ccccc3c2)cc1,/,/,-6%,/,/,-9%
O=C(C[n+]1cc(-c2ccccc2)n2c1CCCCC2)c1ccc(Br)cc1,-12%,-6,-3%,-25%,?,-13%
Nc1[nH]c(=S)nc2nnsc12,/,/,-20%,/,/,-12%
CCC1CCCCN1S(=O)(=O)c1ccc2c(c1)CCN2C(=O)C1CCC1 (centres undefined),?,-28,-25%,?,?,-21%
Cc1ccc2onc(CC(=O)N3CCN(c4ccc(F)cc4)CC3)c2c1,-25%[46.1 µM],-13,-5%,/,-15%,-14%
Cc1ccc2c(c1)c(=O)c1ccccc1n2CCCC(=O)Nc1c(F)cccc1F,0%[46.1 µM],-16,-2%,/,-12%,2%
CCc1ccc(NC(=O)C2(c3ccccc3)CC2(Cl)Cl)cc1 (centres undefined),16µM*,?,/,0%,?,/
COc1ccc(S(=O)(=O)/N=C2\C=C(Nc3ccc(O)cc3)C(=O)c3ccccc32)cc1,?,-99*,5µM*,?,7.9µM*,3.5µM*
COc1ccc(CN(C2CCCCC2C)S(=O)(=O)c2ccc(S(=O)(=O)N(C)C)cc2)cc1OC (centres undefined),?,-79*,-29%,?,-27%,-13%
Nc1c(C(=O)Nc2ccc(OC(F)(F)F)cc2)sc2nc3c(cc12)N1CCC3CC1,-21%[46.1 µM],-78*,?,-23%[46.1 µM],25µM*,?
C(=Nc1cnc2ccccc2c1)c1ccc2ccccc2n1,/,/,-7%,/,/,-20%
O=C(CSC1=NCCN1)Nc1cccc([N+](=O)[O-])c1,-9%,13,-21%,?,18µM*,-17%
CCCOc1ccc(/C=C2/C(=O)ON=C2C)cc1Cl,/,15,/,/,0%,/
